According to PubChem BioAssay (EPA / NIEHS):
“And” between values parts separate entries of the source, which are not always exact repeats. Equal entries are not always repeated. Records with an inconclusive call do not appear. Some compounds were tested as several samples or in several runs, with calls that do not always agree. The source made the active and inactive calls. The calls were made as follows, unless noted: active = hit-call score of the fitted dose curve at least 0.9, where 1 is the maximum; inactive = score below 0.9.

Experiments:
[1] = BSK_3C_TissueFactor: BioMAP Diversity Plus: 3C Assay for Tissue Factor Biomarker Activity (AID 2282997); conditions: BioMAP 3C HUVEC, tissue factor biomarker readout; actives raise or lower the signal
Method in brief: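 Dosing of human umbilical vein endothelial cells preceded a 24 h incubation. Tissue Factor was then read by ELISA, with increases and decreases both scored relative to DMSO controls.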

[2] = read-out: Intercellular Adhesion Molecule 1 (ICAM1), ICAM1 (gene 3383); assay: BSK_3C_ICAM1: BioMAP Diversity Plus: 3C Assay for Intercellular Adhesion Molecule 1 (ICAM1) Biomarker Activity (AID 2283003); conditions: primary human endothelial cells (HUVEC); actives raise or lower the signal
Method in brief: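 Human vascular endothelial primary cells, 3C conditions, 24 h treatment. ICAM-1 by ELISA.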

[3] = read-out: Human Leukocyte Antigen - DR isotype (HLADR), HLA-DRA (gene 3122); assay: BSK_3C_HLADR: BioMAP Diversity Plus: 3C Assay for Human Leukocyte Antigen - DR isotype (HLADR) Biomarker Activity (AID 2283019); conditions: primary human endothelial cells (HUVEC); actives raise or lower the signal
Method in brief: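 Bidirectional fitting against DMSO was applied to the HLA-DR ELISA signal from human umbilical vein endothelial cells, 24 h post-dose. Cytotoxicity came from parallel SRB total-protein staining; 3C proliferation was counted by SRB at 48 h.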

[4] = read-out: Matrix Metallopeptidase 1 (MMP1), MMP1 (gene 4312); assay: BSK_BE3C_MMP1: BioMAP Diversity Plus: BE3C Assay for Matrix Metallopeptidase 1 (MMP1) Biomarker Activity (AID 2283024); conditions: primary human bronchial epithelial cells; actives raise or lower the signal
Method in brief: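 Dose cells, wait 24 h, run MMP1 ELISA; cells are human bronchial epithelial primaries. Both increases and decreases relative to DMSO counted.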

[5] = read-out: Pselectin, SELP (gene 6403); assay: BSK_4H_Pselectin: BioMAP Diversity Plus: 4H Assay for Pselectin Biomarker Activity (AID 2283026); conditions: primary human endothelial cells (HUVEC); actives raise or lower the signal
Method in brief: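 Human vascular endothelium from umbilical vein; P-selectin measured by ELISA at 24 h post-dose, with cytotoxicity checked by sulforhodamine B total-protein staining in parallel cultures (0.1% SRB after 10% TCA fixation, read at 560 nm).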

[6] = read-out: Urokinase-type plasminogen activator receptor (uPAR), PLAUR (gene 5329); assay: BSK_4H_uPAR: BioMAP Diversity Plus: 4H Assay for Urokinase-type plasminogen activator receptor (uPAR) Biomarker Activity (AID 2283030); conditions: primary human endothelial cells (HUVEC); actives raise or lower the signal
Method in brief: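 uPAR level read by ELISA on HUVEC cultures (BioMAP 4H) 24 h post-dosing, analyzed for gain or loss relative to DMSO. Parallel SRB staining assessed overt cytotoxicity.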

[7] = read-out: Vascular endothelial growth factor receptor 2 (Homo sapiens) (UniProt P35968); assay: BSK_4H_VEGFRII: BioMAP Diversity Plus: 4H Assay for Vascular endothelial growth factor receptor 2 (VEGFR2) Biomarker Activity (AID 2283031); conditions: primary human endothelial cells (HUVEC); actives raise or lower the signal;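 as to AC50: cell-surface VEGFR2 protein level quantified by ELISA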
Method in brief: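 Measured by ELISA after 24 h of compound treatment: VEGFR2 on primary human umbilical vein endothelial cells, fitted in both directions relative to DMSO. Parallel cultures received SRB staining (560 nm) for overt cytotoxicity.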

[8] = read-out: Human Leukocyte Antigen - DR isotype (HLADR), HLA-DRA (gene 3122); assay: BSK_BE3C_HLADR: BioMAP Diversity Plus: BE3C Assay for Human Leukocyte Antigen - DR isotype (HLADR) Biomarker Activity (AID 2283032); conditions: primary human bronchial epithelial cells; actives raise or lower the signal
Method in brief: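 Signal came from an ELISA for HLA-DR in human bronchial epithelial primary cells harvested 24 h after treatment; gain- and loss-of-signal fitting used DMSO controls as reference.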

[9] = read-out: Vascular cell adhesion molecule 1 (VCAM1), VCAM1 (gene 7412); assay: BSK_4H_VCAM1: BioMAP Diversity Plus: 4H Assay for Vascular cell adhesion molecule 1 (VCAM1) Biomarker Activity (AID 2283033); conditions: primary human endothelial cells (HUVEC); actives raise or lower the signal
Method in brief: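 Endpoint derived from bidirectional fitting against DMSO controls of VCAM-1 ELISA signal in umbilical vein endothelial cells sampled at 24 h following treatment.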

[10] = read-out: Interferon-gamma inducible Protein 10 (IP10), CXCL10 (gene 3627); assay: BSK_BE3C_IP10: BioMAP Diversity Plus: BE3C Assay for Interferon-gamma inducible Protein 10 (IP10) Biomarker Activity (AID 2283034); conditions: primary human bronchial epithelial cells; actives raise or lower the signal
Method in brief: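 Using primary human bronchial epithelial cultures, the assay captures IP-10 by ELISA one day (24 h) after exposure. Parallel SRB staining of total protein flags overt cytotoxicity. Fits run bidirectionally relative to DMSO.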

[11] = read-out: urokinase plasminogen activator (uPA), PLAU (gene 5328); assay: BSK_BE3C_uPA: BioMAP Diversity Plus: BE3C Assay for urokinase plasminogen activator (uPA) Biomarker Activity (AID 2283038); conditions: primary human bronchial epithelial cells; actives raise or lower the signal
Method in brief: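 ELISA for uPA on human primary bronchial epithelial cultures 24 h post-treatment, gain or loss against DMSO. Parallel SRB staining (0.1% after 10% TCA fixation, 560 nm) assessed overt cytotoxicity.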

[12] = read-out: Interleukin-6 (IL6), IL6 (gene 3569); assay: BSK_CASM3C_IL6: BioMAP Diversity Plus: CASM3C Assay for Interleukin-6 (IL6) Biomarker Activity for (AID 2283040); conditions: primary human coronary artery smooth muscle cells; actives raise or lower the signal
[13] = read-out: Monokine induced gamma interferon (MIG), CXCL9 (gene 4283); assay: BSK_CASM3C_MIG: BioMAP Diversity Plus: CASM3C Assay for Monokine induced gamma interferon (MIG) Biomarker Activity (AID 2283048); conditions: primary human coronary artery smooth muscle cells; actives raise or lower the signal;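 also: MIG protein level measured by ELISA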
[14] = read-out: serum amyloid A (SAA), SAA1 (gene 6288); assay: BSK_CASM3C_SAA: BioMAP Diversity Plus: CASM3C Assay for serum amyloid A (SAA) Biomarker Activity (AID 2283049); conditions: primary human coronary artery smooth muscle cells; actives raise or lower the signal;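 also: SAA protein level quantified by ELISA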
[15] = read-out: Thrombomodulin, THBD (gene 7056); assay: BSK_CASM3C_Thrombomodulin: BioMAP Diversity Plus: CASM3C Assay for Thrombomodulin Biomarker Activity (AID 2283051); conditions: primary human coronary artery smooth muscle cells; actives raise or lower the signal;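 also: thrombomodulin protein level measured by ELISA 24 h after dosing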
[16] = read-out: Interleukin-8 (IL8), CXCL8 (gene 3576); assay: BSK_LPS_IL8: BioMAP Diversity Plus: LPS Assay for Interleukin-8 (IL8) Biomarker Activity (AID 2283078); conditions: primary human HUVEC with PBMC; actives raise or lower the signal
Method in brief: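 ELISA read-out of IL-8 after 24 h chemical treatment of LPS-activated endothelial/PBMC human primary co-cultures. Changes either up or down relative to DMSO; overt cytotoxicity checked by sulforhodamine B staining in parallel wells.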

[17] = read-out: Tissue Factor, F3 (gene 2152); assay: BSK_LPS_TissueFactor: BioMAP Diversity Plus: LPS Assay for Tissue Factor Biomarker Activity (AID 2283084); conditions: primary human HUVEC with PBMC; actives raise or lower the signal
Method in brief: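 Compound was added to an endothelial cell/PBMC co-culture, and after 24 h tissue factor (CD142) was read by ELISA. Gain or loss of signal was fitted against a DMSO baseline, and parallel SRB staining (560 nm) tracked overt cytotoxicity.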

[18] = BSK_SAg_PBMCCytotoxicity: PBMC Cytotoxicity Assessment in the BioMAP Diversity Plus: SAg Assay (AID 2283093); conditions: primary human HUVEC with PBMC;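 also: PBMC viability measured as Alamar Blue reduction fluorescence at 546/580 nm; fitted both ways against DMSO so a hit may be loss or gain of signal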;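 as to AC50: PBMC superantigen activated with SEB plus TSST-1 one hour after compound addition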
Method in brief: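 Compound added to 75,000 PBMC/well for 1 h; SEB and TSST-1 then added at 20 ng/mL final each; 90 h incubation; Alamar Blue 6 h; read 546/580 nm ex/em. Activity fitted bidirectionally relative to DMSO baseline.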

[19] = molecular target: Estrogen-related receptor gamma (Homo sapiens) (UniProt P62508); assay: ATG_ERRg_TRANS: Attagene TRANS-FACTORIAL HepG2 Assay for human Estrogen-Related Receptor gamma (ERRg) (AID 2282977; active = hit-call score of the fitted dose curve at least 0.9, where 1 is the maximum;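 also: hits increase reporter signal over DMSO so potencies reflect activators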); conditions: HepG2 Attagene TRANS reporter, ERRg transactivation
Estrogen-related receptor gamma (Homo sapiens), sequence (P62508 whole entry, looked up, the tested form may be a part): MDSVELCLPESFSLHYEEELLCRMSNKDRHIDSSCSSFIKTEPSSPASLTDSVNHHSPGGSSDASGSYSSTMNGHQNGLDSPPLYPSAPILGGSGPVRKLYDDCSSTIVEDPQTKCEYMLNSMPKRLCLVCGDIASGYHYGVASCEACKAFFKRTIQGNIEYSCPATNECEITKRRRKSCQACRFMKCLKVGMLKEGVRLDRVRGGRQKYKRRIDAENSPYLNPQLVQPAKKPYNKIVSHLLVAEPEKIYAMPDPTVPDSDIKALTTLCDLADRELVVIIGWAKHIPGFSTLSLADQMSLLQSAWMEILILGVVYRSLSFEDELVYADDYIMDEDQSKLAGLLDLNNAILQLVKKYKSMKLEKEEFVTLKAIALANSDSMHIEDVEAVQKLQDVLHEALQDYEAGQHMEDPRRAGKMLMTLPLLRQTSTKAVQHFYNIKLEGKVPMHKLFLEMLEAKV
Method in brief: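 Transient HepG2 transfectants, 24 h compound exposure, GAL4-UAS reporter mRNA by RT-PCR/6-FAM labelling/capillary electrophoresis; positive direction vs DMSO.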

[20] = molecular target: human RAR-related Orphan Receptor gamma (RORg), RORC (gene 6097) (UniProt P51449); assay: ATG_RORg_TRANS: Attagene TRANS-FACTORIAL HepG2 Assay for human RAR-related Orphan Receptor gamma (RORg) (AID 2283011; active = hit-call score of the fitted dose curve at least 0.9, where 1 is the maximum)
human RAR-related Orphan Receptor gamma (RORg), RORC (gene 6097), sequence (P51449 whole entry, looked up, the tested form may be a part): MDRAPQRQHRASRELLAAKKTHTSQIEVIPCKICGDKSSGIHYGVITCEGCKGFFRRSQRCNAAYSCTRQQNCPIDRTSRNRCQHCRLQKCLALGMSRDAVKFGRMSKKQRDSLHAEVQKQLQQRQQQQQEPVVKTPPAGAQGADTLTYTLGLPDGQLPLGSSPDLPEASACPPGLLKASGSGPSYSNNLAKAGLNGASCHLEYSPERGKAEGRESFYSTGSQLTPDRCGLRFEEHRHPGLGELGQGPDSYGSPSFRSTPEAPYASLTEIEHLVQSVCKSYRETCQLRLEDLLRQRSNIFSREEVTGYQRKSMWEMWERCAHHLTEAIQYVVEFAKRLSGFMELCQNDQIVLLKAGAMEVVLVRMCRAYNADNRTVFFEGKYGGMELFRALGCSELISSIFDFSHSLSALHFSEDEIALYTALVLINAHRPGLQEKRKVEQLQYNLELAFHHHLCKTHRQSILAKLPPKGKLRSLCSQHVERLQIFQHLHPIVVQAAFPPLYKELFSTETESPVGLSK
Method in brief: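 Reporter transcripts from a transfected RORg-GAL4 chimera in HepG2 cells were quantified 24 h after dosing by RT-PCR, 6-FAM labelling, HpaI digestion and capillary electrophoresis; increases over DMSO baseline were fitted.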

Measured: AC50

COc1ccccc1Oc1c(NS(=O)(=O)c2ccc(C(C)(C)C)cc2)nc(-c2ncccn2)nc1OCCO
active: [4] 20 µM | [14] 3.97 µM | [15] 7.25 µM | [16] 20 µM and 9.01 µM
inactive: [1] | [2] | [3] | [4] | [5] | [6] | [7] | [8] | [9] | [10] | [11] | [12] | [13] | [14] | [15] | [17] | [18]

OC(C(F)(F)F)(C(F)(F)F)C(O)(C(F)(F)F)C(F)(F)F
active: [1] 23.7 µM and 22.6 µM | [2] 40.6 µM | [3] 29.4 µM and 26.4 µM | [5] 22.1 µM and 21.4 µM | [6] 12.7 µM and 15.4 µM | [7] 30 µM and 20.5 µM | [8] 48.2 µM and 45.4 µM | [9] 24.3 µM and 30 µM | [10] 42.6 µM and 43.6 µM | [11] 28.8 µM and 32.2 µM | [12] 41.2 µM | [13] 39.8 µM and 30 µM | [15] 30 µM | [17] 30 µM
inactive: [2] | [4] | [12] | [14] | [15] | [16] | [18]

O=C(Oc1ccccc1)c1ccccc1
inactive: [19] | [20]

C=C(C)C(=O)OCCCCCC
inactive: [19]

O=[N+]([O-])c1cc(S(=O)(=O)Nc2ccccc2)ccc1Nc1ccccc1
inactive: [1] | [2] | [6] | [7] | [9] | [11] | [13] | [14] | [17] | [18]
active: [1] 34.8 µM | [3] 13.9 µM | [4] 5.29 µM and 5.21 µM | [5] 32.2 µM and 31.7 µM | [6] 33.5 µM | [7] 32.6 µM | [8] 31 µM and 32 µM | [9] 27.2 µM | [10] 32.4 µM and 31.9 µM | [11] 34.9 µM | [12] 20 µM and 10.3 µM | [15] 5.66 µM and 8.09 µM | [16] 22.7 µM and 20 µM | [17] 2.78 µM

O=C(O)/C=C\C(=O)O
inactive: [19]

CCOC(=O)c1ccccc1
inactive: [19] | [20]

COc1ccc(C(=O)c2ccccc2O)c(O)c1
inactive: [2] | [3] | [4] | [5] | [6] | [7] | [8] | [10] | [11] | [12] | [14] | [15] | [16] | [17] | [18]
active: [1] 20 µM and 17.9 µM | [3] 20 µM | [5] 20 µM | [6] 10.2 µM | [9] 11.5 µM and 14.2 µM | [13] 20 µM and 16.1 µM

CC(=O)OC(C)(C)Cc1ccccc1
inactive: [20]

CCCCC(CC)COC(=O)C=Cc1ccc(OC)cc1 (configuration not stated)
inactive: [2] | [4] | [6] | [7] | [8] | [10] | [11] | [12] | [13] | [14] | [15] | [16] | [17] | [18]
active: [1] 5.17 µM and 7.14 µM | [3] 30.4 µM and 22.1 µM | [5] 33.3 µM and 38.7 µM | [7] 31.7 µM | [9] 5.26 µM and 3.42 µM | [13] 32.4 µM | [14] 32.3 µM | [16] 12.9 µM | [17] 7.72 µM | [18] 36.1 µM

Cc1c(C(N)=O)cc([N+](=O)[O-])cc1[N+](=O)[O-]
active: [8] 27.8 µM | [10] 32.6 µM
inactive: [1] | [2] | [3] | [4] | [5] | [6] | [7] | [8] | [9] | [10] | [11] | [12] | [13] | [14] | [15] | [16] | [17] | [18]

C1CN(CCOCCN2CCOCC2)CCO1
inactive: [1] | [2] | [3] | [4] | [5] | [6] | [7] | [8] | [9] | [10] | [11] | [12] | [13] | [14] | [15] | [16] | [17] | [18]
active: [13] 1.82 µM | [16] 4.01 µM

CCCCC(CC)COC(=O)CS (configuration not stated)
inactive: [19]

CCCCCCCCCCCCCCCCCC[N+](C)(C)C
inactive: [6] | [14] | [15]
active: [19] 25 µM | [1] 5 µM | [2] 3.46 µM | [3] 1.27 µM | [4] 6.82 µM | [5] 1.34 µM | [7] 1.23 µM | [8] 2.52 µM | [9] 1.42 µM | [10] 2.69 µM | [11] 7.3 µM | [12] 8.51 µM | [13] 9.22 µM | [16] 7.3 µM | [17] 8.03 µM | [18] 3.16 µM

CC(C)C1OCCN1CCOC(=O)NCCCCCCNC(=O)OCCN1CCOC1C(C)C (configuration not stated)
inactive: [1] | [2] | [3] | [4] | [5] | [6] | [7] | [8] | [9] | [10] | [11] | [12] | [13] | [14] | [15] | [16] | [17] | [18]
active: [7] 33 µM
